Hits are enriched below; roughly 1.5% of the tested compounds scored in any of these assays.
uPA generation = inhibitors of cell surface uPA generation. hit rate 0.31% among 330,000. cell surface uPA generation assay, qHTS. Potency, µM (titrated, usually from 38.3 µM), without a hit: at the highest dose activity change, negative = inhibition, usual class: inhibitors; active = well fitted inhibition curve with a large enough effect; inconclusive = small, poorly fitted or top-dose-only effect; inactive = no such curve, though single readings can be large or run the other way; tested in mouse RAW 264.7 cells; also: potency is read from the fitted curve at half-maximal effect; % is scaled to controls: 0 for no effect and ±100 for the full control effect; nearly all actives have a fitted effect of over 55% in size
ALOX12 inh = ALOX12 (human) lipoxygenase inhibition; P18054; purified 12hLO, xylenol orange hydroperoxide absorbance; Potency, µM (titrated, usually from 108 µM), inactives show at the top dose activity change, negative = inhibition, most hits filed as inhibitors; hit rate 1.1% among 580,000; also: potency is read from the fitted curve at half-maximal effect; % is scaled to controls: 0 for no effect and ±100 for the full control effect
Target sequence (P18054 whole entry, looked up): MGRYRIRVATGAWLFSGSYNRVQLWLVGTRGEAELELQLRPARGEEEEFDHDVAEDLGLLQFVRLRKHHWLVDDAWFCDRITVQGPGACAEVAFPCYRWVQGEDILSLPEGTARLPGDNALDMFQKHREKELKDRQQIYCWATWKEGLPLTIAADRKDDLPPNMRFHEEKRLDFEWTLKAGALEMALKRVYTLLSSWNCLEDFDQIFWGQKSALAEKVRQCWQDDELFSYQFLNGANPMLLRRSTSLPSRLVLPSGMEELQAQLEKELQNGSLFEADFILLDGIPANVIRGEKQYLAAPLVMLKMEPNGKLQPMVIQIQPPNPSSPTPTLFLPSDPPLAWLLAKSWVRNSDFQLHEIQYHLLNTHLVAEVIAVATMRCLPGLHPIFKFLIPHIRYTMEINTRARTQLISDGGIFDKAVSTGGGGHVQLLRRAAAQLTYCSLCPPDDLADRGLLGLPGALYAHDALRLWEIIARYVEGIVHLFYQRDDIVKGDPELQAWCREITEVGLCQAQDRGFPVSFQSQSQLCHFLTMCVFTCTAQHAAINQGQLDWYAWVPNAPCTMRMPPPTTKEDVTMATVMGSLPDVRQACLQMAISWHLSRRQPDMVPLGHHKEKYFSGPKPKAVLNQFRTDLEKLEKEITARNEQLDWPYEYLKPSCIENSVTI
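Purified human 12hLO at 150 nM in 25 mM Hepes, 0.01% Triton X-100, pH 7.0, preincubated 15 min at room temperature with compound. Reaction started with 40 uM arachidonic acid, 30 min at room temperature. Hydroperoxide measured by Fe-xylenol orange, 573/405 nm absorbance ratio.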
Nrf2 activator = Nrf2 pathway activation; AREc32 ARE-luciferase reporter (MCF7-derived line), luminescence, 24 h; Potency, µM (doses to about 46.1 µM), for inactives: top-dose activation, hits mostly activators; hit rate 0.31% among 410,000; AID 624171; also: potency is read from the fitted curve at half-maximal effect; % of control where 0% means no effect; nearly all actives have a fitted effect of over 65% in size
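ARE-driven firefly luciferase activity in AREc32 cells measured after a 24 hr compound exposure at 37 deg C, using Steady-Glo reagent and a 30 min room-temperature hold.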
IL2 activator = activators of IL-2; IL-2 activation reporter assay, cell-based qHTS; stimulated with anti-CD3/CD4/CD28 beads; in transgenic mouse T cells; activation, % (series mostly up to about 46 µM); hit rate 0.065% among 360,000; AID 652025; in the data active = activation above about 50%; inconclusive = mostly about 30% to 49%; also: 0% is about no effect
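Readout is EGFP and DsRed signal by fluorescent plate cytometry after 18 h at 37 degrees C. Transgenic mouse T cells (750/well) received compound for 60 min before bead stimulation (anti-CD3, anti-CD4, anti-CD28); memory T cells served as non-tolerant control.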
a7 integrin act = activators of alpha7 integrin expression for muscular dystrophy; alpha7betagal myoblasts, beta-gal FDG fluorescence, 48 h; Potency, µM (top dose mostly 38.3 µM), for the others: at the highest dose activation, usual class: activators; hit rate 0.064% among 350,000; AID 624291;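 also: potency is read from the fitted curve at half-maximal effect; 100% = response of the positive control SU9516; nearly all actives have a fitted effect of over 60% in size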
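Alpha7betagal+/- myoblasts (passage 13) were plated 16-24 hr, then exposed to compounds (1:260 dilution of DMSO stock) for 48 hours at 37C. After MPER lysis, β-galactosidase reporter activity was read as FDG fluorescence (ex 480/em 540) after 30 minutes.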
Starred values were filed as active, the others as inactive; ? = inconclusive; . = no result given; [ ] = remark or other dose. Unless noted, calls follow the shape of the dose curve; as a rule, active = well fitted curve in the direction sought with a large enough effect; inconclusive = small, poorly fitted or top-dose-only effect, or another doubt; inactive = no such curve, though single readings can be large; an effect the other way counts as inactive or inconclusive.

SMILES | uPA generation | ALOX12 inh | Nrf2 activator | IL2 activator | a7 integrin act
NC(=S)Nc1nc2ccccc2s1 | -1.5% | 6.31µM* | ? | -4.9 | -10.9%
C=CCN1c2ccccc2[C@]23C[C@@H](C(=O)OC)N(C(=O)c4ccc(Br)cc4)C2=NC(C(=O)OC)=C(C(=O)OC)[C@H]13 | 5.62µM* | 5.1% | 0.0% | 0.6 | -13.3%
Cn1c2ccccc2c2ccc3c(c21)C(=O)C=CC3=O | -3.1% | ? | 6.2% | -5.4 | -23.9%
Cc1cnc(NC(=O)c2csc(NC3CCCC3)n2)s1 | . | -21.4% | . | . | .
CC[n+]1ccccc1/C=C1\Sc2ccc(C)cc2N1C | 7.08µM* | 39.8µM* | 2.1% | -1.5 | -62.2%
S=c1[nH]c2ccccc2n1CCOc1ccccc1 | -4.9% | 39.8µM* | 6.7% | 1.0 | 9.1%
CCc1ccccc1N1CC(c2nc3ccccc3n2CCC2CCCCC2)CC1=O (configuration not stated) | . | 28.2µM* | -4.8% | . | .
Cc1ccc(CNC(=O)c2nn(C)c3c2CSc2ccccc2-3)cc1 | . | -2.6% | . | . | .
Cc1ccc(Nc2n[nH]c(=S)s2)cc1F | 3.5% | 39.8µM* | 5.3% | -5.7 | 13.1%
O=[N+]([O-])c1ccccc1/C=C/C=N/n1c(-c2ccco2)n[nH]c1=S | -3.0% | ? | 10µM* | -0.4 | -30.5%
O=C(N/N=C/C1CC=CCC1)C1CCCCC1 (configuration not stated) | . | 1.5% | . | . | .
CC(/C=C1\SC(=S)N(NS(=O)(=O)c2ccc(C)cc2)C1=O)=C\c1ccccc1 | 1.0% | 15.8µM* | 6.3% | 0.8 | -2.3%
O=c1[nH]c2ccc(-c3csc(NC4CCCC4)n3)cc2[nH]1 | . | 35.5µM* | . | . | .
O=S(=O)(c1ccc(NC(=S)Nc2ccccc2)cc1)N1CCOCC1 | 2.3% | -24.2% | 0.4% | -1.7 | -4.3%
CC1CCN(CCCCNC(=O)CCc2ncc(-c3ccc(F)cc3)o2)CC1 | . | 1.2% | . | . | .
c1ccc(-c2c3c(nc4ccccc24)CCSC3)cc1 | . | 9.4% | . | . | .
CS(=O)(=O)N1CCCc2cc(C(=O)c3cc4cc(Cl)ccc4o3)ccc21 | . | -15.2% | . | . | .
O=S(=O)(c1ccc2c(c1)OCCO2)c1nc(-c2ccccc2)oc1NCCN1CCOCC1 | . | 25.1µM* | . | . | .
C[C@]1(O)CCN(C(=O)Cc2ccc(-n3cnnn3)cc2)C[C@@H]1O | . | 13.2% | . | . | .
COc1ccc(CCNC(=O)c2sc(NCC(C)C)nc2C)cc1 | . | 2.2% | . | . | .
CCCNC(=O)N[C@@H]1CCC[C@@H](C(=O)NCCOC)CC(=O)N(C)C1 | . | 25.1µM* | . | . | .
CN(Cc1ccc(Cl)cc1)C(=O)CCl | 7.94µM* | -1.2% | -1.1% | -0.6 | -58.2%
Clc1ccc(-c2csc(N/N=C/c3ccco3)n2)cc1 | 5.2% | ? | 8.91µM* | -5.3 | 0.6%
O=C(NCc1ccc(-c2ccc(F)cc2)o1)C1CC(=O)N(Cc2cccnc2)C1 (configuration not stated) | . | 4.6% | . | . | .
CC(C(=O)NCCc1c[nH]c2ccccc12)N1CCCCCC1 (configuration not stated) | . | 5.5% | . | . | .
SMILES | uPA generation | ALOX12 inh | Nrf2 activator | IL2 activator | a7 integrin act
COc1cc(-c2csc(NC3CC3)n2)ccc1OC(F)F | . | 25.1µM* | . | . | .
O=C(NC(=S)Nc1ccc(S(=O)(=O)Nc2ncccn2)cc1)c1ccc(Br)cc1 | 3.9% | 20µM* | 0.2% | 1.1 | -4.8%
CCCCC(CC)C(=O)NC12CC3CC(CC(C3)C1)C2 (configuration not stated) | . | 28.2% | . | . | .
COc1ccc(C(=O)Nc2cccc(-c3ccc(N4CCOCC4)nn3)c2)cc1OC | -10.6% | 6.6% | -0.3% | -5.0 | -5.4%
Cc1cnc(C2CCOCC2)n1C1CCNCC1 | . | 39.2% | . | . | .
COc1ccc(C(=O)/C=C/c2ccccc2)c(OC)c1 | ? | 0.0% | ? | -2.4 | -8.8%
Cc1cc(Cl)ccc1NC(=S)NCc1ccc(Cl)cc1 | 5.0% | -27.2% | 0.2% | -0.5 | 6.0%
CC(=O)c1cccc(NS(=O)(=O)c2ccc(-c3coc(C)n3)cc2)c1 | . | 18.3% | . | . | .
Cc1ccc(C(=O)NC2CC(c3nnc(CN(C)C)n3C)C2)s1 (configuration not stated) | . | -4.9% | . | . | .
